# The list is not random: actives were taken first. Their share in the collection is about 1%.
# rTrxR1 inhibitor – inhibitors of rat thioredoxin reductase 1 | O89049 | recombinant rTrxR1, NADPH fluorescence consumption, selenite substrate | Potency, µM (doses to about 114 µM), usual class: inhibitors | 390,000 tested, 1% active | AID 588453; further: nearly all actives have a fitted effect of over 65% in size
#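 Rat TrxR1 (90 nM in the dispensed reagent) was pre-reduced with 400 uM NADPH for 5 min at room temperature, then incubated with compound for 15 min. After 400 uM selenite was added, NADPH fluorescence (Ex 340/Em 450 nm) was followed for 8 min.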
# TrxR1 substrate – is turned over as a substrate by rat TrxR1; Potency, µM (top dose mostly 114 µM); 390,000 tested, 0.01% active; purified TrxR1 substrate turnover, NADPH consumption readout; AID 588456; further: nearly all actives have a fitted effect of over 50% in size
#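 Rat TrxR1, dispensed at 90 nM, was prereduced with 400 uM NADPH (final) for 5 min at ~22 deg C, then incubated with compound 15 min before 400 uM selenite. A first-read NADPH fluorescence drop versus no-compound background flagged substrates.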
# GALK inhibitor – blocks human galactokinase activity; Purified GALK, Kinase-Glo residual ATP luminescence; Potency, µM (doses to about 57.5 µM), hits mostly inhibitors; P51570; 270,000 tested, 0.007% active
#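 The enzyme phosphorylates galactose (100 uM) using ATP (35 uM); inhibition is detected as higher residual ATP, quantified by bioluminescence after 1 h reaction at room temperature, pH 8.0.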
# Eya2 inh – blocks the phosphatase activity of human Eya2; AID 488837; 330,000 tested, 0.006% active; Potency, µM (top dose mostly 76.9 µM), usual class: inhibitors; O00167; recombinant Eya2, OMFP fluorescence dephosphorylation (OMFP is methylfluorescein phosphate)
# Target sequence (O00167 whole entry, looked up): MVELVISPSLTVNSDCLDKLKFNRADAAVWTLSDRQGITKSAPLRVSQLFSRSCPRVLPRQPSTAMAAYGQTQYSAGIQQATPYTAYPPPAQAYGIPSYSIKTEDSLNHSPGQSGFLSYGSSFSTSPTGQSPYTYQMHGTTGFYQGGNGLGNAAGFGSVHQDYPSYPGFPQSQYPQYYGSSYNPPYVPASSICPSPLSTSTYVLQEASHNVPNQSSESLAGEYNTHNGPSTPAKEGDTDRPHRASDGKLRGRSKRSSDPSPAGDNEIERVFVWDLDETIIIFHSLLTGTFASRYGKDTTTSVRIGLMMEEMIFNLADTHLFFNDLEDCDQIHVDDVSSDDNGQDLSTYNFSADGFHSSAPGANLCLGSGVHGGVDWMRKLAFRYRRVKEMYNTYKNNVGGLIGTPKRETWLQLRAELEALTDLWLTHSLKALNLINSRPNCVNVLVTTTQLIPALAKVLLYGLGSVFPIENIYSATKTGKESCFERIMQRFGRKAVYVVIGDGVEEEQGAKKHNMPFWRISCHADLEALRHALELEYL
#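 Eya2 (0.2 uM) preincubated 10 min at ambient with compound, then OMFP substrate added at 50 uM; 10 min reaction in 50 mM HEPES pH 7.5, 50 mM NaCl, 5 uM MgCl2, 0.05% BSA, 1 mM DTT. Fluorescence read at Ex 485/Em 525 nm.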
# USP2a block – USP2a (human) protease inhibition; USP2 core, Ub-CHOP2 coupled fluorogenic reporter, 485/531; AID 463254; O75604; Potency, µM (top dose mostly 38.3 µM), hits mostly inhibitors; 330,000 tested, 0.01% active
#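 Deubiquitinase activity read as fluorescence (485/531 nm) after Ub-CHOP2 cleavage activates the enterokinase reporter on its substrate; USP2 core 10nM, Ub-CHOP2 and substrate 25nM each, 30min compound preincubation then 60min RT; data normalized to NEM, curves fitted.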
# RGS4 inh – inhibitors of human regulator of G protein signaling 4. P49798. Potency, µM (series often up to 114 µM), usual class: inhibitors. 390,000 tested, 0.039% active. Transcreener GDP fluorescence polarization, RGS4-accelerated GTP hydrolysis; further: nearly all actives have a fitted effect of over 75% in size
#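 MLSMR compounds (23 nl, pin-transferred) preincubated 10 min at room temperature with a 500nM (2x) first reagent, then RGS4 at 900nM (2x) plus Transcreener GDP mix added; fluorescence polarization (620/688 nm) read before and after 90 min at 30 °C.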
# Numbers stand for hits; - = inactive; ? = inconclusive; . = no result shown; [ ] = dose if it differs, or a comment. The call rests on the fitted dose curve; in most records, active means well fitted curve in the direction sought with a large enough effect; inconclusive means small, poorly fitted or top-dose-only effect, or another doubt; inactive means no such curve, though single readings can be large; an effect the other way counts as inactive or inconclusive.
SMILES,rTrxR1 inhibitor,TrxR1 substrate,GALK inhibitor,Eya2 inh,USP2a block,RGS4 inh
Cc1cc(Cl)ccc1OCC(=O)Nc1cccc(-c2nc3ccccc3o2)c1,-,-,.,.,.,.
Cc1c(NC2=C(Cl)C(=O)N(c3ccccc3Cl)C2=O)c(=O)n(-c2ccccc2)n1C,20µM,-,.,-,-,-
Brc1cccc(C2Nc3cccc4cccc(c34)N2)c1,56µM,-,-,-,-,-
Cc1cc(N)c2ccccc2[n+]1CCCCCCCCCC[n+]1c(C)cc(N)c2ccccc21,-,-,.,-,.,24µM
Nc1c(Br)c(=O)[nH]c(=O)n1-c1ccc(F)cc1,40µM,-,.,-,-,-
O=C(CCl)c1cc2c3c(c1)CC(=O)N3CCC2,89µM,-,-,-,-,-
CCCCC1=CC2=C(c3ccco3)C(=O)C(C)(OC(=O)c3ccc(OC)cc3)C(=O)C2=CN1CCOC (stereo not drawn),?,-,-,-,-,-
Cc1ccc(C(=O)O/N=C(\N)c2cccc([N+](=O)[O-])c2)cc1,-,-,-,-,-,-
CN(C)C(=O)COC(=O)c1ccccc1OCC(=O)Nc1ccc(Br)cc1,-,-,.,.,.,.
O=C(O)c1cccc(Cn2c(Cl)c(/C=N/NC(=O)c3ccc(O)cc3)sc2=O)c1,?,-,.,-,-,-
CCC(CC)NC(=O)Nc1cccc(C)c1C,-,-,-,-,-,-
Cc1ccc(NCCC(=O)c2cccc([N+](=O)[O-])c2)c(C)c1,3.2µM,-,-,-,-,-
COCCN(CCOC)Cc1c(O)ccc2c1O/C(=C\c1ccco1)C2=O,79µM,-,-,-,?,-
CC(C)(C)C(=O)Nc1ccc2c(c1)C(=O)C(=O)c1ccccc1-2,6.31µM,3.16µM,.,.,.,-
O=C(NC(=S)Nc1ccc(S(=O)(=O)N2CCCC2)cc1)c1cccs1,20µM,-,-,-,-,-
CCN1CCOC(=O)C1CC(=O)Nc1cc(C)ccc1OC (stereo not drawn),11µM,-[11.4 µM],.,.,.,-
O=C(Cn1ccnc1)c1ccc(Cl)cc1,?,-,-,-,-,-
COc1cc(/C=C/C(=O)c2ccc([N+](=O)[O-])o2)ccc1O,7.9µM,-,.,-,-,-
CC(/C=C/c1ccco1)=N/NC(=O)c1ccccc1Cl,15.8µM,-,-,-,-,?
COc1ccc(-c2cc(C(F)(F)F)nc(N)n2)cc1,-,-,-,-,-,-
CC(C)Cn1c(N)c(C(=O)CCl)c(=O)n(C)c1=O,?,-,.,-,-,-
CCC(C)N(CC(=O)Nc1cccc(C)c1C)C(=O)CCl (stereo not drawn),28µM,-,-,-,-,-
CN(C)c1ncc(C2=C(Cl)C(=O)C(N3CCCC3)=C(Cl)C2=O)s1,2.5µM,-,.,.,.,?
CC(C)(C)C(=O)NC(=S)Nc1ccc(S(=O)(=O)Nc2nccs2)cc1,-,-,-,-,-,-
O=S1(=O)CCOCCCN1Cc1ccc(F)cc1,-,-,.,.,.,.
SMILES,rTrxR1 inhibitor,TrxR1 substrate,GALK inhibitor,Eya2 inh,USP2a block,RGS4 inh
CCCN1CNc2c(c(=O)[nH]c(=S)n2CCc2cc(C)cc(C)c2)C1,-,-,.,.,.,-
CC(=NNC(=S)N1CCC1)c1ccccn1,7.1µM,-,.,.,.,-
CN(C)c1ccc(/C=C2\C(Cl)=Cc3ccccc32)cc1,-,-,.,.,.,.
COc1ccccc1N(O)C1CC(=O)N(c2ccc(Br)cc2)C1=O (stereo not drawn),45µM,-,-,-,-,?
CC(=O)NCCCC(=O)NNC1CC(=O)N(c2cccc(Cl)c2)C1=O (stereo not drawn),14µM,-,-,-,-,-
SCc1nc2ccccc2[nH]1,-,-,.,.,.,.
